Measured values from the supplement of paper PMC6555819.

Tests used:
Experiment in all cases: PBM binding z-score (relative to random genomic background probes); higher = stronger binding; sequences stand for … in GC…GCGATTGACAGCGTAGAATGAAGG
[1] = system: FXR:RXRa (NR concentration 270 nM, RXRa partner concentration 90 nM)
In short: (§1)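 Each nuclear receptor dimer, without ligand, was incubated for 1 h on custom Agilent 4×180K protein-binding microarrays. Binding was detected with antibodies against each partner (one per run), and scanned fluorescence was regression-normalized. The binding z-scores are referenced to random human genomic background probes.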

[2] = system: LXRa:RXRa (NR concentration 270 nM, RXRa partner concentration 90 nM)
In short: as §1

[3] = system: LXRa homodimer (NR concentration 270 nM)
In short: as §1

[4] = system: LXRb:RXRa (NR concentration 270 nM, RXRa partner concentration 90 nM)
In short: as §1

[5] = system: LXRb homodimer (NR concentration 270 nM)
In short: as §1

[6] = system: PPARa:RXRa (NR concentration 270 nM, RXRa partner concentration 90 nM)
In short: as §1

[7] = system: PPARg:RXRa (NR concentration 180 nM, RXRa partner concentration 90 nM)
In short: as §1

[8] = system: PPARg:RXRa 270nM:90nM, anti-RXR (NR concentration 270 nM, RXRa partner concentration 90 nM)
In short: as §1

[9] = system: PPARg:RXRa 30nM:10nM, anti-RXR (NR concentration 30 nM, RXRa partner concentration 10 nM)
In short: as §1

[10] = system: PPARg:RXRa 90nM:30nM, anti-RXR (NR concentration 90 nM, RXRa partner concentration 30 nM)
In short: as §1

Row | Sequence | PBM binding z-score [1] | PBM binding z-score [2] | PBM binding z-score [3] | PBM binding z-score [4] | PBM binding z-score [5] | PBM binding z-score [6] | PBM binding z-score [7] | PBM binding z-score [8] | PBM binding z-score [9] | PBM binding z-score [10]
1 | TCTATTAGTTGAAGGGCAACCCACGAGTCCGTTT | 0.7 | 1.04 | 0.728 | 1.18 | 0.631 | 1.08 | 0.343 | 2.04 | 3.83 | 2.89
2 | TCTTGTAGATCAATAGGGGTTAAGAAAGTGCGCT | 1.29 | 4.13 | 0.187 | 2.93 | 0.868 | 2.7 | 0.337 | 2.1 | 2.94 | 2.42
3 | ACATGTAGGTTAAGGGTCATTCAGGTTGGTTCGC | 5.47 | 4.89 | 3.12 | 4.5 | 1.95 | 6.02 | 11.1 | 9.37 | 8.78 | 11
4 | TCTGCTAGGTCAGTTGGTTAGCTAACGAGCTGCC | 0.851 | 0.567 | -0.601 | 0.643 | 0.257 | 1.05 | 0.0463 | 1.19 | 1.17 | 1.34
5 | TCTATGAGTTGAAGGGCAACCGACGAGTCCGTTT | 0.419 | 0.7 | -0.373 | 0.405 | -0.437 | 1.2 | 0.607 | 1.51 | 2.54 | 2.22
6 | TAGCCTAGGTCAGATCGGCCCAGTATACGCTATA | 1.44 | 1.09 | -0.637 | 0.955 | -0.183 | 1.87 | 1.07 | 0.986 | -0.286 | 0.142
7 | TATACAGGGTGAAAGGCCAGAGTACGAATGTCGA | 0.996 | 0.959 | -0.157 | 1.08 | 0.982 | 3.14 | 5.05 | 5.48 | 4.23 | 5.46
8 | TCTTTTAGTTGAAGGGCAACCGACGAGTCCGTTT | 0.645 | 1.13 | 0.171 | 1 | 1.62 | 1.16 | -0.118 | 2.13 | 3.65 | 2.71
9 | ATCTCTAGGTAACAAGTTCACTGAAAGAGAGGAC | 1.15 | 1.44 | 1.22 | 1.56 | 0.913 | 2.74 | 2.49 | 2.9 | 1.37 | 2.56
10 | ATCTCTAGGTAAAGATAGCTCAGTGAATGCAAAT | -0.126 | -0.286 | -0.237 | -0.258 | 0.316 | -0.203 | 0.422 | 0.32 | 0.153 | 0.317
11 | TCTTGTAGATCAAGCAGGTCAAGAAAGCCTGAGT | 0.916 | 1.2 | 0.357 | 1.67 | -0.193 | 2.29 | 0.0976 | 1.6 | 2.11 | 2.16
12 | TCTATGAGTTGATTAGGGCAACCGAAACAGCGGA | 0.319 | 0.351 | -0.0686 | 0.151 | -0.328 | 1.07 | 0.39 | 1.31 | 2.32 | 1.65
13 | AGAACGAGGACACGCTGAGTTGATAGCAGAGTAG | 0.477 | -0.638 | -0.296 | -0.945 | -0.622 | -0.44 | 0.748 | -0.466 | 0.251 | -0.327
14 | TATACAGGGTCAAAGCCCAGAGTACGAATGTCGA | 7.38 | 5.88 | 2.47 | 4.7 | 2.15 | 5.93 | 6.29 | 5.96 | 2.69 | 4.51
15 | AGAACGATGGCAATGAGTTGATAGCACGGGTGGC | -0.517 | -0.814 | -0.366 | -1.05 | -0.645 | -0.643 | 0.654 | -0.25 | -0.674 | -0.599
16 | TCTGCTAGGTCAACGATCGTCAGCTAATCTGCTA | 2.97 | 2.19 | -0.465 | 1.24 | -0.245 | 3.11 | 2.49 | 3.26 | 1.96 | 2.76
17 | CCTAGCAGGCCATGGTCACTCAAGCATTTCGCTT | -0.268 | -0.369 | -0.374 | -0.307 | -0.863 | -0.349 | -0.143 | -0.198 | -0.855 | -0.418
18 | CCTACTGGCCCATTCAGAGGTCATTGATCATATG | 2.81 | 4.4 | 6.69 | 3.76 | 0.83 | 3.28 | 0.571 | 1.44 | 0.377 | 1.09
19 | AGTCAAAGTTCAACTAGGTAACGTAAGATATGCT | 7.15 | 6.16 | 4.88 | 4.22 | 1.72 | 5.32 | 7.34 | 6.67 | 4.2 | 6.24
20 | CGAACGAGGGCATGAGTTGATAACAAATGCCGAT | 0.424 | 0.218 | -0.205 | 0.254 | -0.653 | 1.44 | 1.53 | 1.35 | 0.389 | 0.841
21 | CAAACTAGGTCAAGAGGTCAAAGTGCGCTTCCCG | 7.08 | 6.47 | 5.76 | 5.71 | 2.04 | 6.59 | 10.2 | 8.63 | 7.04 | 8.54
22 | ACCAGTTGGTCAGCTGAGGTCACACACAATTCGG | 4.09 | 3.33 | 2.22 | 3.21 | 0.296 | 3.54 | 1.58 | 2.14 | 0.389 | 1.17
23 | TTACCAAGGTGAAGGTCGTTTATCCCTCTGTAGA | 1.45 | 1.55 | 0.229 | 1.54 | -0.0351 | 2.47 | 2.42 | 3.95 | 1.78 | 3.31
24 | CCGACTGGGTCAAGGTTACCATAACGCACAGCCA | 3.19 | 2.1 | 0.079 | 2.21 | -0.717 | 4.15 | 6.25 | 5.71 | 3.15 | 5.32
